Screens (PubChem)
RORg inh: qHTS for inhibitors of ROR gamma transcriptional activity | Potency, µM (top dose mostly 53.6 µM), inactives show top-dose activity change, negative = inhibition, usual class: inhibitors | Drosophila S2 Gal4-RORgamma UAS-luciferase reporter, 20 h | 310,000 tested, 5.4% active; note: potency is the fitted concentration of half-maximal effect; nearly all actives have a fitted effect of over 60% in size
Target sequence (P51450 whole entry, looked up, the tested form may be a part): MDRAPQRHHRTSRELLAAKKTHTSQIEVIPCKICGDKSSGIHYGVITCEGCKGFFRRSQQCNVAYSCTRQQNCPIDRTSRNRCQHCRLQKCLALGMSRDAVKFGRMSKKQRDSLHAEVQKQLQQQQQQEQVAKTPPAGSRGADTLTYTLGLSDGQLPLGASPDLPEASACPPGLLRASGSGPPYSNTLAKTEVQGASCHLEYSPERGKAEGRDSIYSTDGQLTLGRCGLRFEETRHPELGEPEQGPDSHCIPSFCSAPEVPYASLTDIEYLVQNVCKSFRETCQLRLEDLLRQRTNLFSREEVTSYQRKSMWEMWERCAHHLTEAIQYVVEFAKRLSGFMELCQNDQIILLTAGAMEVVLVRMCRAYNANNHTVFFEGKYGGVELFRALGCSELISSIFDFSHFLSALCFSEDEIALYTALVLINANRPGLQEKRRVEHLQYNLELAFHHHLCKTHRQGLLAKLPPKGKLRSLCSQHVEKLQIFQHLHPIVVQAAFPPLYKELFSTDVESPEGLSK
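In this cell-based reporter format, copper sulfate (700 uM final) drives Gal4–ROR gamma fusion expression from a metallothionein promoter in Drosophila Schneider cells; compounds preincubated 1 hr, reporter read after 20 hr at ambient temperature.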
VP16 counter: VP16 counterscreen qHTS for inhibitors of ROR gamma transcriptional activity; Drosophila S2 Gal4-VP16 UAS-luciferase, luminescence, 20 h; Potency, µM (top dose mostly 53.6 µM), for inactives: at the highest dose activity, negative = inhibition, usual class: inhibitors; 310,000 tested, 3.5% active;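 note: Gal4-VP16 expression switched on by copper sulfate through the metallothionein promoter; potency is the fitted concentration of half-maximal effect; nearly all actives have a fitted effect of over 50% in size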
TDP1 cell noCPT: qHTS for Inhibitors of human tyrosyl-DNA phosphodiesterase 1 (TDP1): qHTS in cells in absence of CPT; AID 686978, 2013; 420,000 tested, 15% active; DT40 Tdp1-/- hTDP1 cells, no CPT, ATP luminescence, 48 h; Potency, µM (highest dose often 46.2 µM), for inactives: at the top dose activity change, negative = growth inhibition, most hits filed as inhibitors; note: potency is the fitted concentration of half-maximal effect; nearly all actives have a fitted effect of over 55% in size
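Luminescent ATP content (CellTiter-Glo) served as the growth readout. Knockout chicken DT40 cells expressing human TDP1 were exposed to compounds without camptothecin for a minimum 48 hr at 37 °C.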
IL-1B inflam inh: qHTS for Inhibitors of Inflammasome Signaling: IL-1-beta AlphaLISA Primary Screen; THP-1 LPS/ATP IL-1B secretion, AlphaLISA, 16 h; hits give low values; activity change, % at 57.5 µM; 360,000 tested, 4.7% active; in the data active = activity change below about -50%; inconclusive = mostly about -30% to -49%
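Secreted IL-1B measured by AlphaLISA bead assay after 16 h compound exposure of THP-1 cells; compounds (final up to 57.5 uM) added 1 h before LPS (250 ng/mL) and ATP (1.25 mM) stimulation; lower signal means less secretion.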
ELG1 DNA repair: qHTS screen for small molecules that inhibit ELG1-dependent DNA repair in human embryonic kidney (HEK293T) cells expressing luciferase-tagged ELG1; Potency, µM (top dose mostly 46.1 µM), for the others: at the top dose activity change, negative = inhibition, hits mostly inhibitors; HEK293T ELG1-luciferase reporter, luminescence, 16 h; DNA damage induced by 5-fluorouridine; 330,000 tested, 2.3% active; note: potency is the fitted concentration of half-maximal effect; nearly all actives have a fitted effect of over 55% in size
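Reporter activity after DNA damage by 5-fluorouridine is monitored. Compound-treated cells incubate 16 hr at 37 °C, then ONE-Glo is added for 30 min before luminescence reading.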
DT40 TDP1 CPT: qHTS for Inhibitors of human tyrosyl-DNA phosphodiesterase 1 (TDP1): qHTS in cells in presence of CPT; Potency, µM (series often up to 46.2 µM), for inactives: at the top dose activity change, negative = growth inhibition, actives largely listed as inhibitors; 420,000 tested, 12% active; chicken DT40 Tdp1-/-;hTDP1 cells + 20 nM CPT, ATP luminescence, 48 h; note: potency is the fitted concentration of half-maximal effect; nearly all actives have a fitted effect of over 55% in size
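Chicken DT40 Tdp1-/- cells stably complemented with human TDP1 were seeded at 400 cells/well in medium containing 20 nM camptothecin, exposed to pin-transferred compounds, and grown at 37 °C for at least 48 hr. Viability was read as ATP luminescence.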
Starred values were filed as active, the others as inactive; [ ] = dose if it differs, or a comment. A selection: hits, their analogues and other compounds. The true share with any hit is near 21%. Unless noted, calls come from the whole dose curve; as a rule, active = well fitted curve in the direction sought with a large enough effect; inconclusive = small, poorly fitted or top-dose-only effect, or another doubt; inactive = no such curve, though single readings can be large; an effect the other way counts as inactive or inconclusive. % is set by controls: 0 for no effect and ±100 for the full control effect.

How did Cc1nn(-c2ccccc2)c2c1N(CC(=O)N1CCN(c3ccccc3F)CC1)C(=O)CS2 do in these assays?
TDP1 cell noCPT: inconclusive; DT40 TDP1 CPT: 18µM*

What do the screens show for `COc1ccc(-c2nn(CC(=O)Nc3ccc(Cl)c(Cl)c3)c(=O)c3ccccc23)cc1`?
RORg inh: 13%; VP16 counter: -5%; TDP1 cell noCPT: -19%; IL-1B inflam inh: -18; ELG1 DNA repair: 1%; DT40 TDP1 CPT: -12%

What do the screens show for `COc1cc(/C=N/Nc2nc(Nc3ccc(C)cc3)nc(-n3nc(C)cc3C)n2)cc(OC)c1OC`?
RORg inh: -25%; VP16 counter: inconclusive; TDP1 cell noCPT: 2.9µM*; IL-1B inflam inh: 4; ELG1 DNA repair: inconclusive; DT40 TDP1 CPT: 4.6µM*

What do the screens show for `COc1cccc2cc(-c3nc4sc(C(=O)Nc5ccc(F)cc5F)c(C)c4c(=O)[nH]3)c(=O)oc12`?
TDP1 cell noCPT: -7%; DT40 TDP1 CPT: -13%

What do the screens show for `Cn1c(=O)c2c(-c3ccccc3Br)n(C(C)(C)C)cc2n(C)c1=O`?
TDP1 cell noCPT: 12µM*; DT40 TDP1 CPT: 16µM*

What do the screens show for `CCSc1ccc([C@@H]2[C@@H]3C(=O)N(C)C(=O)[C@@H]3[C@]3(C(=O)OC)CCCCN23)cc1`?
TDP1 cell noCPT: inconclusive; IL-1B inflam inh: inconclusive; ELG1 DNA repair: 16%; DT40 TDP1 CPT: 16µM*

Results for COc1ccc2nc(NCc3ccc(OC)c(OC)c3OC)sc2c1 ?
TDP1 cell noCPT: inconclusive; IL-1B inflam inh: -8; DT40 TDP1 CPT: inconclusive

What do the screens show for `CCOc1ccc(NC(=O)NC(C)c2c(-n3cccc3)sc3c2CCN(CC)C3)cc1` (stereo unspecified)?
TDP1 cell noCPT: 18µM*; DT40 TDP1 CPT: 21µM*

What do the screens show for `O=C(NCc1ccccn1)C1(C(F)(F)F)C/C(=C\Cc2ccccc2)CCCO1` (stereo unspecified)?
RORg inh: 15%; VP16 counter: 8%

What do the screens show for `Cc1cc(C)c(S(=O)(=O)N2CCN(C(=O)c3ccc(-n4nc(C)c(Cl)c4C)cc3)CC2)c(C)c1`?
TDP1 cell noCPT: 16µM*; IL-1B inflam inh: -15; DT40 TDP1 CPT: 23µM*

How did CC(C)N1C(=O)C(O)(C2COC(C)(C)CC2=O)c2ccccc21 (stereo unspecified) do in these assays?
RORg inh: -9%; VP16 counter: -7%; TDP1 cell noCPT: 7.3µM*; IL-1B inflam inh: -3; ELG1 DNA repair: 7%; DT40 TDP1 CPT: 5.8µM*

What do the screens show for `Cc1ccc(O)c(-c2cc(-c3cccc(F)c3)n[nH]2)c1`?
RORg inh: inconclusive; VP16 counter: inconclusive; TDP1 cell noCPT: inconclusive; IL-1B inflam inh: -12; ELG1 DNA repair: inconclusive; DT40 TDP1 CPT: inconclusive

How did c1ccc2c(c1)CC1(CCCC1)n1nnnc1-2 do in these assays?
RORg inh: 0.71µM*; VP16 counter: 5%; TDP1 cell noCPT: 2%; IL-1B inflam inh: -4; ELG1 DNA repair: -4%; DT40 TDP1 CPT: -11%

What do the screens show for `COc1ccc(-c2nc(NC(=O)c3c(C)noc3C)sc2C)cc1`?
TDP1 cell noCPT: 21µM*; IL-1B inflam inh: 1; ELG1 DNA repair: -26%; DT40 TDP1 CPT: 10µM*

What do the screens show for `Oc1c(Cl)cc(Cl)cc1CNc1ccc(Br)cn1`?
RORg inh: inconclusive; VP16 counter: -13%; TDP1 cell noCPT: -21%; IL-1B inflam inh: -85*; ELG1 DNA repair: inconclusive; DT40 TDP1 CPT: -28%

Results for COc1ccccc1Nc1nc(NCC(C)C)nc(N)c1[N+](=O)[O-] ?
RORg inh: -21%; VP16 counter: -3%; TDP1 cell noCPT: 26µM*; IL-1B inflam inh: 4; ELG1 DNA repair: 8.2µM*; DT40 TDP1 CPT: inconclusive

How did CCOC(=O)c1ccccc1NC(=O)CSc1ccc(-c2cccnc2)nn1 do in these assays?
RORg inh: 13%; VP16 counter: -2%; TDP1 cell noCPT: inconclusive; IL-1B inflam inh: -16; ELG1 DNA repair: inconclusive; DT40 TDP1 CPT: -27%

Results for CC(C)c1ccc(NC(=O)Nc2nc(C(N)C(C)C)cs2)cc1 (stereo unspecified) ?
TDP1 cell noCPT: 16µM*; IL-1B inflam inh: -63*; DT40 TDP1 CPT: 15µM*

What do the screens show for `Cc1cccc(NC(=O)C(Cc2ccccc2)n2cccc2)c1C` (stereo unspecified)?
TDP1 cell noCPT: 15µM*; DT40 TDP1 CPT: 16µM*

What do the screens show for `CCC(C)OC(=O)/C(C#N)=C\c1ccc(-c2cccc(C(F)(F)F)c2)o1` (stereo unspecified)?
TDP1 cell noCPT: inconclusive; DT40 TDP1 CPT: -26%

Results for CCc1nnc(NC(=O)C2CCCN(C(=O)c3ccc(Cl)cc3)C2)s1 (stereo unspecified) ?
TDP1 cell noCPT: inconclusive; IL-1B inflam inh: -3; ELG1 DNA repair: 29%; DT40 TDP1 CPT: inconclusive

Results for Cc1cc(C)c(S(=O)(=O)c2cccc(Br)c2C)c(=O)[nH]1 ?
RORg inh: 9%; VP16 counter: 11%; TDP1 cell noCPT: -13%; IL-1B inflam inh: -14; ELG1 DNA repair: 6%; DT40 TDP1 CPT: inconclusive

Results for O=C(CCSc1ccc(Cl)c(Cl)c1)NC12CC3CC(CC(C3)C1)C2 ?
RORg inh: inconclusive; VP16 counter: 2%; TDP1 cell noCPT: inconclusive; IL-1B inflam inh: -4; ELG1 DNA repair: 27%; DT40 TDP1 CPT: 16µM*

What do the screens show for `O=C(c1[nH]c(C(F)(F)F)nc1-c1ccccc1)N1CCN(c2ncccn2)CC1`?
TDP1 cell noCPT: inconclusive; IL-1B inflam inh: -1; DT40 TDP1 CPT: 29µM*

Results for CC(C)Oc1cccc(C(=O)Nc2ccccc2N2CCOCC2)c1 ?
RORg inh: 44%; VP16 counter: inconclusive; TDP1 cell noCPT: inconclusive; IL-1B inflam inh: -22; ELG1 DNA repair: -13%; DT40 TDP1 CPT: -61%

Results for O=C(COC(=O)CC1CC2CCC1C2)Nc1ccccc1[N+](=O)[O-] (stereo unspecified) ?
TDP1 cell noCPT: -19%; IL-1B inflam inh: -8; ELG1 DNA repair: 20%; DT40 TDP1 CPT: 12%

How did CC(=O)Nc1ccc(NC(=O)C(C)OC(=O)c2c(NC(C)=O)sc(C)c2C)cc1 (stereo unspecified) do in these assays?
TDP1 cell noCPT: -20%; IL-1B inflam inh: 4; ELG1 DNA repair: -20%; DT40 TDP1 CPT: -7%
